{"source": "PubChem BioAssay", "data": [{"assay": "small-molecule microarray binders of probe aLefty2, primary screen, biochemical, biotinylated probe, 635/667 nm fluorescence (AID 1094);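 note: score merges spot fluorescence near 667 nm with spot signal-to-noise ratio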", "details": "higher = more signal", "values": [{"smiles": "CCCCCCc1nc(CCCc2cc3c(c(CCCCCC)n2)[Si](C(C)C)(C(C)C)OC3)cc2c1[Si](C(C)C)(C(C)C)OC2", "composite z-score": -0.208}, {"smiles": "COc1cccc(C(=O)O[C@H]2CC[C@]3(C)C4=C(CCC3C2(C)C)[C@]2(C)CC[C@H]([C@H](C)CCCC(C)C)[C@@]2(C)CC4)c1", "note": "(stereo not given in full)", "composite z-score": -0.082}, {"smiles": "O=C1N(CCS(=O)(=O)c2ccccc2)Cc2ccccc2C[C@]12N=C(c1ccc(OCCCO)cc1)O[C@@H]2c1ccccc1", "composite z-score": 0.366}, {"smiles": "O=C1C2C=CC(C(O)c3cccs3)N(Nc3ccccc3F)C2C(=O)N1c1ccccc1", "note": "(stereo not given)", "composite z-score": 0.0166}, {"smiles": "COc1ccc(NN2C(C(O)c3ccc(OC)c(OCc4ccccc4)c3)C=CC3C(=O)N(C4CCCCC4)C(=O)C32)cc1", "note": "(stereo not given)", "composite z-score": 0.0225}, {"smiles": "CCOc1cc(C(O)C2C=CC3C(=O)N(c4ccccc4)C(=O)C3N2Nc2ccc([N+](=O)[O-])cc2)ccc1O", "note": "(stereo not given)", "composite z-score": -0.0534}, {"smiles": "COCCOC(=O)N1C(=O)[C@@]2(c3cc(C#CCNC(N)=O)ccc31)[C@H](C(=O)N1CCN(c3ncccn3)CC1)[C@H]1C(=O)O[C@H](c3ccccc3)[C@H](c3ccccc3)N1[C@@H]2c1ccccc1OCCO", "composite z-score": 0.181}, {"smiles": "C=CC[C@]1(C(=O)N2CCOCC2)N=C(c2ccc(OCCCO)cc2)O[C@H]1c1ccccc1", "composite z-score": -0.0212}, {"smiles": "CCOC(=O)C1=CC[C@@H](c2ccccc2)N(S(=O)(=O)c2ccc(C)cc2)[C@H]1C(=O)OCC", "composite z-score": 0.415}, {"smiles": "CC=CC(O)C1C=CC2C(=O)N(c3ccccc3)C(=O)C2N1Nc1ccc(C(C)C)cc1", "note": "(stereo not given)", "composite z-score": 0.183}, {"smiles": "O=C1OCCC=C[C@H]2OC34C=CCN(c5ccc6ccccc6c5)C(=O)[C@H]3N(CCCCCO)C(=O)[C@@H]4C12", "note": "(stereo not given in full)", "composite z-score": -0.0953}, {"smiles": "CCOC(=O)C[C@H]1[C@H](OC(=O)c2ccc(C(=O)c3ccccc3)cc2)[C@@H](NC(=O)C2CCCCC2)c2cc(OCCCO)ccc2N1C(=O)c1ccccc1", "composite z-score": -0.02}, {"smiles": "[N-]=[N+]=Nc1ccccc1[C@@H]1OC(c2ccc(OCCCO)cc2)=N[C@]1(CCS(=O)(=O)c1ccccc1)C(=O)N1CCOCC1", "composite z-score": 0.515}, {"smiles": "NC(=O)NCC#Cc1ccc2c(c1)[C@]1(C(=O)N2)[C@H](C(=O)N2CCCCCCC2)[C@H]2C(=O)O[C@H](c3ccccc3)[C@H](c3ccccc3)N2[C@@H]1c1ccc(OCCO)cc1", "composite z-score": 1.63}, {"smiles": "O=C(NCc1ccccc1)[C@]1(CCS(=O)(=O)c2ccccc2)N=C(c2ccc(OCCCO)cc2)O[C@@H]1c1ccccc1", "composite z-score": -0.0552}, {"smiles": "C=C(C(=O)CC[C@H](OC(C)=O)c1ccc(OCCO)cc1)C(C)C", "composite z-score": -0.212}, {"smiles": "CCCCCN1CC=CC23O[C@@H]4/C=C\\CCC(C)OC(=O)C4[C@H]2C(=O)N(CCCCCO)[C@@H]3C1=O", "note": "(stereo not given in full)", "composite z-score": -0.0491}, {"smiles": "O=C1[C@]2(CO)C=C(Br)[C@@H](C[C@@H]2c2ccccc2)[C@@]12CO2", "composite z-score": -0.227}, {"smiles": "CC(C)C(O)C1C=CC2C(=O)N(c3ccccc3)C(=O)C2N1Nc1ccc(C#N)cc1", "note": "(stereo not given)", "composite z-score": 0.576}, {"smiles": "O=C(CS)NCCCCCCNC(=O)[C@H]1C[C@H]2C(=O)N3CCC[C@H]3C(=O)N2[C@H]1c1cccc(OCCO)c1", "composite z-score": 0.105}, {"smiles": "COCC(=C=CC[C@H](O)c1ccc(OCCO)cc1)C[C@H](O)c1cc(Cl)cc(Cl)c1O", "composite z-score": -0.166}, {"smiles": "CN1CCC(CCCO)=CC1c1ccc(CN2CCCC2)cc1", "note": "(stereo not given)", "composite z-score": 0.36}, {"smiles": "COCCOC(=O)N1C(=O)[C@@]2(c3cc(C#CCC(C(=O)OC)C(=O)OC)ccc31)[C@H](c1ccccc1OCCO)N1[C@H](c3ccccc3)[C@H](c3ccccc3)OC(=O)[C@H]1[C@@H]2C(=O)N1CCc2cc(OC)c(OC)cc2C1", "composite z-score": -0.0373}, {"smiles": "COc1ccc(CCNC(=O)[C@@]2(c3ccc([N+](=O)[O-])cc3)CC(=O)N(CC34CC5CC(CC(C5)C3)C4)[C@@H]2c2ccc(CO)cc2)cc1", "composite z-score": 0.257}, {"smiles": "Cc1ccccc1C(O)C1C=CC2C(=O)N(C)C(=O)C2N1Nc1ccccc1", "note": "(stereo not given)", "composite z-score": 0.149}, {"smiles": "O=C1c2ccccc2[C@@]2(Cc3ccccc3N(Cc3ccccc3)C2=O)[C@H](c2ccc(CO)cc2)N1C1CCCCC1", "composite z-score": -0.239}, {"smiles": "O=C1O[C@H](c2ccccc2)[C@H](c2ccccc2)N2[C@H]1[C@@H](C(=O)Nc1nc3ccccc3s1)[C@]1(C(=O)Nc3ccccc31)[C@H]2c1ccc(O)cc1", "composite z-score": -0.23}, {"smiles": "C=C[C@@H](COC(C)=O)N(Cc1ccc([N+](=O)[O-])cc1)S(=O)(=O)c1ccc(Br)cc1", "composite z-score": 0.157}, {"smiles": "CC(C)N1C(=O)c2ccccc2[C@@H](C(=O)NCCCN(C)C)[C@@H]1c1ccc(CO)cc1", "composite z-score": 0.196}, {"smiles": "CC(C)c1ccc(NN2C(C(O)c3cccc(O)c3)C=CC3C(=O)N(c4ccccc4)C(=O)C32)cc1", "note": "(stereo not given)", "composite z-score": 0.234}, {"smiles": "CCOC(=O)C[C@H]1[C@H](OC(=O)Cc2ccc3c(c2)OCO3)[C@@H](NC(=O)C2CCCCC2)c2cc(OCCCO)ccc2N1C(=O)Cc1ccc(OC)cc1", "composite z-score": -0.0313}, {"smiles": "COCCOC(=O)N1C(=O)[C@@]2(c3cc(C#CCC(C(=O)OC)C(=O)OC)ccc31)[C@H](C(=O)N1CCN(c3ncccn3)CC1)[C@H]1C(=O)O[C@H](c3ccccc3)[C@H](c3ccccc3)N1[C@@H]2c1ccc(OCCO)cc1", "composite z-score": -0.184}, {"smiles": "COc1ccc(C#Cc2ccc3c(c2)[C@]2(C(=O)N3)[C@H](c3ccc(O)cc3)N3[C@H](c4ccccc4)[C@H](c4ccccc4)OC(=O)[C@H]3[C@@H]2C(=O)N2CCCCCCC2)cc1", "composite z-score": 1.61}, {"smiles": "O=C1OCC=C[C@H]2OC34C=CCN(c5ccc(Cl)cc5)C(=O)[C@H]3N(CCCCCCO)C(=O)[C@@H]4[C@@H]12", "note": "(stereo not given in full)", "composite z-score": -0.0936}, {"smiles": "O=C1O[C@H](c2ccccc2)[C@H](c2ccccc2)N2[C@H]1[C@@H](C(=O)N1CCN(c3ncccn3)CC1)[C@]1(C(=O)Nc3ccccc31)[C@H]2c1ccc(OCCO)cc1", "composite z-score": -0.037}]}]}
